Source: PubChem BioAssay
PLC-beta3 inh = human PLC-beta3 inhibitors, primary screen, biochemical, fluorescence; Purified PLC-beta3, fluorogenic substrate; inhibition, % at 12.2 µM; 370,000 compounds, 0.18% hits; AID 720704, 2013; in the data active means inhibition above about 11%;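 further: 0% = median of compound wells on plate and 100% = full blocker control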
ADAM17 inh = ADAM17 inhibitors, primary screen, biochemical, QFRET; 370,000 compounds, 0.83% hits; inhibition, % at 6.95 µM; recombinant ADAM17, EDANS/DABCYL FRET peptide cleavage; Disintegrin and metalloproteinase domain-containing protein 17 (Homo sapiens), P78536;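 active means inhibition above the mean of compounds lying between control limits plus 3 SD, set per campaign, cut at about 8.5% in these data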;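 further: 0% = DMSO-only wells as the low control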
KLK7 zymogen act = proKLK7 zymogen activators, primary screen, biochemical, fluorescence intensity; Kallikrein-7 (Homo sapiens), P49862; 370,000 compounds, 0.9% hits; purified proKLK7, EDANS-DABCYL substrate fluorescence; 100% is mature enzyme control, 0% vehicle; activation, % at 7 µM;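 active means activation above the mean of all tested compounds plus 3 SD, computed per campaign excluding outliers beyond control limits, cut at about 13% in these data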
Target sequence (P49862 whole entry, looked up): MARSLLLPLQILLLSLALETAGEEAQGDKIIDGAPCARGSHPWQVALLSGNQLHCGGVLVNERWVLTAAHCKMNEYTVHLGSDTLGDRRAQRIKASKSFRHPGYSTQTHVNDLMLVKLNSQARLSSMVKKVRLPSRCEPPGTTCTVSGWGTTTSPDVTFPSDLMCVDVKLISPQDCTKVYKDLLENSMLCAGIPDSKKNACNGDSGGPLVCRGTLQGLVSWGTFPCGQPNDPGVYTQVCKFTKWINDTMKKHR
PLC-gamma1 inh = PLC-gamma1 enzyme inhibitors, primary screen, biochemical, fluorescence, purified enzyme; 1-phosphatidylinositol 4,5-bisphosphate phosphodiesterase gamma-1 (Homo sapiens), P19174; fluorogenic substrate; inhibition, % at 12.2 µM; 370,000 compounds, 0.84% hits; AID 720700, 2013; in the data active means inhibition above about 9.5%
ADAM10 inh = human ADAM10 inhibitors, primary screen, biochemical, QFRET, HTS. Disintegrin and metalloproteinase domain-containing protein 10 (Homo sapiens), O14672. recombinant ADAM10, EDANS/DABCYL FRET peptide cleavage, 3 h. inhibition, % at 7 µM. 370,000 compounds, 0.62% hits. AID 720582, 2013;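 active means inhibition above a per-campaign cutoff equal to the mean of compounds falling between control-based bounds plus 3 SD, cut at about 20% in these data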;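 further: 0% = DMSO wells while the 100% control is not disclosed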
KLK7 act conf = proKLK7 zymogen activators, confirmation, biochemical, fluorescence intensity, triplicate. activation, % at 7 µM. purified proKLK7, EDANS-DABCYL substrate fluorescence; scaled: vehicle 0, mature enzyme 100. 3,200 compounds, 68% hits. shares compounds with KLK7 zymogen act;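 active means activation, as change over the incubation, above the mean of all tested compounds plus 3 SD, cut at about 13% in these data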
EDANS interfere = EDANS-DABCYL substrate optical interference, artefact control for kallikrein-7 zymogen activator project, biochemical, fluorescence intensity, high throughput | shares compounds with KLK7 zymogen act | no enzyme, 4 h; solvent 0%, active enzyme control 100% | activation, % at 7 µM | 3,200 compounds, 80% hits | AID 686952, 2013;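 active means activation above the all-compound mean plus 3 SD, ignoring values outside control-based bounds, cut at about 4.8% in these data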;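 further: value is the 4 h activation minus the activation read at time zero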
* hit, by the source's call. Shown are actives, neighbours in structure and some others; about 2.9% of the full set was active somewhere.

How did COc1ccc(O)c(C(=O)CC(=O)c2ccc(F)cc2)c1 do in these assays?
PLC-beta3 inh: -249; ADAM17 inh: -131; KLK7 zymogen act: 8; PLC-gamma1 inh: -246; ADAM10 inh: -349

Results for O=c1[nH]c(NCCCO)nc2c1C1(CCCC1)Cc1ccccc1-2 ?
PLC-beta3 inh: inactive; ADAM17 inh: inactive; KLK7 zymogen act: 13*; PLC-gamma1 inh: inactive; ADAM10 inh: inactive; KLK7 act conf: -43; EDANS interfere: -53

How did O=Cc1ccc(/C=C2\c3ccccc3C(=O)N2c2ccccc2)o1 do in these assays?
PLC-beta3 inh: -149; ADAM17 inh: -14; KLK7 zymogen act: 34*; PLC-gamma1 inh: -106; ADAM10 inh: -78; KLK7 act conf: 62*; EDANS interfere: 59*

What do the screens show for `c1ccc2nc3c(nc2c1)OCC1CCCCN31` (stereo not given)?
PLC-beta3 inh: -344; ADAM17 inh: inactive; KLK7 zymogen act: 16*; PLC-gamma1 inh: -261; ADAM10 inh: inactive; KLK7 act conf: 18*; EDANS interfere: 28*

Results for CCCNC(=O)c1cc2c(c(-c3cccc(-c4cc5ccccc5o4)c3)n1)[C@H](CCO)N(C(=O)NC(C)C)C2 ?
PLC-beta3 inh: -17; ADAM17 inh: -5; KLK7 zymogen act: 1; PLC-gamma1 inh: -10; ADAM10 inh: -19

What do the screens show for `COc1ccc(CC(=O)Nc2nc(-c3ccc(F)c(F)c3)cs2)cc1`?
PLC-beta3 inh: -2; ADAM17 inh: 6; KLK7 zymogen act: 0; PLC-gamma1 inh: -3; ADAM10 inh: 7

Results for CCOP(=O)(OCC)C(NC(=O)c1cccs1)C(F)(F)F (stereo not given) ?
PLC-beta3 inh: -1; ADAM17 inh: -54; KLK7 zymogen act: 167*; PLC-gamma1 inh: -4; ADAM10 inh: -195; KLK7 act conf: 241*; EDANS interfere: 247*

Results for CCN(CC)Cc1c(O)ccc2c(=O)c(-c3ccccc3OC)coc12 ?
PLC-beta3 inh: inactive; ADAM17 inh: inactive; KLK7 zymogen act: 85*; PLC-gamma1 inh: inactive; ADAM10 inh: inactive; KLK7 act conf: 51*; EDANS interfere: 74*

Results for CCCCC(=O)Nc1ccc(C(=O)NCC2COc3ccccc3O2)cc1 (stereo not given) ?
PLC-beta3 inh: 2; ADAM17 inh: 3; KLK7 zymogen act: 1; PLC-gamma1 inh: 4; ADAM10 inh: 3

How did COC(=O)CSc1nnc(-c2ccc(NS(=O)(=O)c3ccc(Cl)s3)cc2)o1 do in these assays?
PLC-beta3 inh: -3; ADAM17 inh: 0; KLK7 zymogen act: 0; PLC-gamma1 inh: -2; ADAM10 inh: 0

Results for COc1ccc(CCNC(=O)CNC(=O)c2ccccc2Br)cc1OC ?
PLC-beta3 inh: -2; ADAM17 inh: -1; KLK7 zymogen act: 0; PLC-gamma1 inh: 1; ADAM10 inh: -1

Results for CCC1CCCN1Cn1cnc2c([nH]c3ccc(OC)cc32)c1=O (stereo not given) ?
PLC-beta3 inh: -223; ADAM17 inh: -179; KLK7 zymogen act: 27*; PLC-gamma1 inh: -174; ADAM10 inh: inactive; KLK7 act conf: 12; EDANS interfere: 11*

What do the screens show for `COC(=O)COc1cc(OCC(=O)OC)c2c(C)c(Cl)c(=O)oc2c1`?
PLC-beta3 inh: -369; ADAM17 inh: -339; KLK7 zymogen act: 192*; PLC-gamma1 inh: -376; ADAM10 inh: inactive; KLK7 act conf: 304*; EDANS interfere: 277*

What do the screens show for `O=c1c2cccc(Cl)c2nc2n1Cc1ccccc1-2`?
PLC-beta3 inh: -5; ADAM17 inh: -2; KLK7 zymogen act: 0; PLC-gamma1 inh: -1; ADAM10 inh: 6

What do the screens show for `Cc1ccc(NC(=O)C2CCCC2)cc1Cl`?
PLC-beta3 inh: -8; ADAM17 inh: -2; KLK7 zymogen act: 0; PLC-gamma1 inh: 1; ADAM10 inh: 2

What do the screens show for `COc1ccc2oc(=O)c(/C(N)=N/NC(=O)c3ccncc3)cc2c1`?
PLC-beta3 inh: -118; ADAM17 inh: -33; KLK7 zymogen act: 15*; PLC-gamma1 inh: -80; ADAM10 inh: -73; KLK7 act conf: 121*; EDANS interfere: 135*

Results for Cc1cccn2c(=O)c3cc(C(=O)NCC4CCCO4)c(=N)n(C4CCCCC4)c3nc12 (stereo not given) ?
PLC-beta3 inh: inactive; ADAM17 inh: inactive; KLK7 zymogen act: 25*; PLC-gamma1 inh: inactive; ADAM10 inh: inactive; KLK7 act conf: -53; EDANS interfere: -59

How did CN(C)c1ccc(C2Nc3ccccc3C(=O)N2CCN2CCNC2=O)cc1 (stereo not given) do in these assays?
PLC-beta3 inh: -38; ADAM17 inh: -36; KLK7 zymogen act: 1; PLC-gamma1 inh: -22; ADAM10 inh: -91

How did S=C(Nc1ccc(Cl)c(Cl)c1)N1CCN(c2ccccn2)CC1 do in these assays?
PLC-beta3 inh: -7; ADAM17 inh: -4; KLK7 zymogen act: 0; PLC-gamma1 inh: 1; ADAM10 inh: 6

Results for COc1ccc(-c2cc(C(=O)OCC(=O)c3ccc(C)c([N+](=O)[O-])c3)c3ccccc3n2)cc1 ?
PLC-beta3 inh: -58; ADAM17 inh: -20; KLK7 zymogen act: 2; PLC-gamma1 inh: -46; ADAM10 inh: -68

What do the screens show for `C#CCNC(=O)c1cc2cccnc2nc1N`?
PLC-beta3 inh: -414; ADAM17 inh: inactive; KLK7 zymogen act: 18*; PLC-gamma1 inh: -345; ADAM10 inh: inactive; KLK7 act conf: 46*; EDANS interfere: 45*

What do the screens show for `CCOC(=O)CSc1ccc(S(=O)(=O)N2CCCCC2)cc1[N+](=O)[O-]`?
PLC-beta3 inh: -2; ADAM17 inh: -5; KLK7 zymogen act: -1; PLC-gamma1 inh: 2; ADAM10 inh: -3
